Source: the supplement of paper PMC9694430
“And” between values parts separate entries of the source, which are not always exact repeats. Equal values may be shown once.

Columns and labels:
Test in all cases: thermal shift delta Tm vs DMSO control; higher = stronger stabilization (binding)
Conditions in all cases: 12.5 µM; protein concentration 2 µM
LOC_OS01G01410-cb001 = tested on: LOC_OS01G01410-cb001
How it was run: (§1)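 Rice kinase domain constructs were expressed in E. coli, purified, and tested by differential scanning fluorimetry with compound added in DMSO. Each well of a 96-well plate held 19.5 μl of 2 μM kinase in 100 mM potassium phosphate pH 7.5, 150 mM NaCl, 10% glycerol and 5 × SYPRO Orange, and fluorescence was read from 25°C to 95°C at 0.05°C/s. The melting temperature shift is the mean of triplicates, taken against protein with DMSO alone after Boltzmann fitting.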

LOC_OS01G02750-cb003 = tested on: LOC_OS01G02750-cb003
How it was run: as §1

LOC_OS01G10900-cb004 = tested on: LOC_OS01G10900-cb004
How it was run: as §1

LOC_OS01G13800-cb001 = tested on: LOC_OS01G13800-cb001
How it was run: as §1

LOC_OS01G14860-cb001 = tested on: LOC_OS01G14860-cb001
How it was run: as §1

LOC_OS01G21960-cb002 = tested on: LOC_OS01G21960-cb002
How it was run: as §1

LOC_OS01G39600-cb002 = tested on: LOC_OS01G39600-cb002
How it was run: as §1

LOC_OS01G48390-cb002 = tested on: LOC_OS01G48390-cb002
How it was run: as §1

LOC_OS01G51400-cb002 = tested on: LOC_OS01G51400-cb002
How it was run: as §1

LOC_OS01G52050-cb004 = tested on: T1, LOC_OS01G52050-cb004
T1 sequence (whole entry): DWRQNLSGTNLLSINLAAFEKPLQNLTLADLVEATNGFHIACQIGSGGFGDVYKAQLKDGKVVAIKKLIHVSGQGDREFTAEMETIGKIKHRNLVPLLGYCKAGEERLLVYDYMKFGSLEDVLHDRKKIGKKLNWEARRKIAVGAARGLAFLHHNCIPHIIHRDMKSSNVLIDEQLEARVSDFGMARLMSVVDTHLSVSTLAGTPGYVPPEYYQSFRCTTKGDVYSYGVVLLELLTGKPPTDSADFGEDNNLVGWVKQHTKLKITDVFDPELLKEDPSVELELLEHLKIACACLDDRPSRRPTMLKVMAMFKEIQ
How it was run: as §1

LOC_OS01G57100-cb003 = tested on: LOC_OS01G57100-cb003
How it was run: as §1

LOC_OS01G60330-cb001 = tested on: LOC_OS01G60330-cb001
How it was run: as §1

LOC_OS01G60700-cb002 = tested on: LOC_OS01G60700-cb002
How it was run: as §1

LOC_OS01G63280-cb003 = tested on: LOC_OS01G63280-cb003
How it was run: as §1

LOC_OS01G67340-cb003 = tested on: LOC_OS01G67340-cb003
How it was run: as §1

LOC_OS01G70970-cb002 = tested on: LOC_OS01G70970-cb002
How it was run: as §1

LOC_OS02G07810-cb001 = tested on: LOC_OS02G07810-cb001
How it was run: as §1

LOC_OS02G08530-cb003 = tested on: LOC_OS02G08530-cb003
How it was run: as §1

LOC_OS02G14120-cb001 = tested on: LOC_OS02G14120-cb001
How it was run: as §1

LOC_OS02G17970-cb001 = tested on: LOC_OS02G17970-cb001
How it was run: as §1

Row | SMILES | thermal shift delta Tm (LOC_OS01G01410-cb001) | thermal shift delta Tm (LOC_OS01G02750-cb003) | thermal shift delta Tm (LOC_OS01G10900-cb004) | thermal shift delta Tm (LOC_OS01G13800-cb001) | thermal shift delta Tm (LOC_OS01G14860-cb001) | thermal shift delta Tm (LOC_OS01G21960-cb002) | thermal shift delta Tm (LOC_OS01G39600-cb002) | thermal shift delta Tm (LOC_OS01G48390-cb002) | thermal shift delta Tm (LOC_OS01G51400-cb002) | thermal shift delta Tm (LOC_OS01G52050-cb004) | thermal shift delta Tm (LOC_OS01G57100-cb003) | thermal shift delta Tm (LOC_OS01G60330-cb001) | thermal shift delta Tm (LOC_OS01G60700-cb002) | thermal shift delta Tm (LOC_OS01G63280-cb003) | thermal shift delta Tm (LOC_OS01G67340-cb003) | thermal shift delta Tm (LOC_OS01G70970-cb002) | thermal shift delta Tm (LOC_OS02G07810-cb001) | thermal shift delta Tm (LOC_OS02G08530-cb003) | thermal shift delta Tm (LOC_OS02G14120-cb001) | thermal shift delta Tm (LOC_OS02G17970-cb001)
1 | c1nc2c(NC3CCCCC3)nc(Nc3ccc(N4CCOCC4)cc3)nc2[nH]1 [Reversine] | 5.03 °C | 0.7 °C | 0.47 °C | 0.43 °C | 2.02 °C | 2.54 °C | 5.31 °C | -0.29 °C | 1.66 °C | 5.54 °C | 0.27 °C | 11.7 °C | 1.27 °C | 1.53 °C | 3.68 °C | 7.39 °C | -0.13 °C | 4.69 °C | 7.96 °C | 0.48 °C
2 | CC(C)(O)CNc1ncc(-c2ccnc(Nc3ccncc3)n2)c(CC2CC2)n1 [VPS34 inhibitor 1 (Compound 19, PIK-III analogue)] | 0.51 °C | 1.04 °C | 5.05 °C | 0.63 °C | 2.25 °C | 0.87 °C | 0.48 °C | 1.46 °C | 0.29 °C | 4.06 °C | 1.59 °C | 0.38 °C | 0.34 °C | 0.12 °C | -0.02 °C | 0.5 °C | -0.03 °C | 0.85 °C | 4.52 °C | 0.28 °C
3 | O=c1sn(-c2cccc3ccccc23)c(=O)n1Cc1ccccc1 [Tideglusib] | 0.61 °C | -1.04 °C | -0.23 °C | 0.16 °C | 0.15 °C | 0.39 °C | 1.37 °C | 0.44 °C | 0.24 °C | 0.37 °C | 1.25 °C | 0.51 °C | 1.08 °C | 0.25 °C | 0.24 °C | -0.22 °C | 0.81 °C | 0.5 °C | -0.01 °C | 1.3 °C
4 | C#Cc1cccc(Nc2ncnc3cc(OC)c(OCCCCCCC(=O)NO)cc23)c1 | 0.66 °C | 0.59 °C | 0.97 °C | 0.44 °C | 0.54 °C | 0.53 °C | 1.06 °C | 1.12 °C | 0.13 °C | 0.41 °C | 0.24 °C | 0.19 °C | 0.52 °C | 0.06 °C | -0.47 °C | 0.22 °C | 0.79 °C | 0.57 °C | 1.05 °C | 0.31 °C
5 | O=C(NC1CCNCC1)c1n[nH]cc1NC(=O)c1c(Cl)cccc1Cl | 0.79 °C and -0.04 °C | 0.32 °C and 1.46 °C | 0.21 °C and 0.72 °C | -0.01 °C and 1.05 °C | 4.91 °C and 5.53 °C | 0.86 °C and 0.55 °C | -0.04 °C and 0.17 °C | 0.25 °C and 0.54 °C | -0.23 °C and 0.38 °C | -0.1 °C and 0.56 °C | 0.75 °C and 1.2 °C | 0.78 °C and 1.25 °C | 0.49 °C and 1.4 °C | 0.02 °C and 0.4 °C | -0.21 °C and 0.3 °C | 0.28 °C and 0.16 °C | 0.48 °C and 1.2 °C | 0.49 °C and 0.58 °C | -0.32 °C and 0.19 °C | 0.23 °C and 1.28 °C
6 | Cc1cc2c(F)c(Oc3ncnn4cc(OC[C@@H](C)O)c(C)c34)ccc2[nH]1 | 1.69 °C | 0.24 °C | 0.93 °C | 0.42 °C | 0.41 °C | 0.22 °C | 0.2 °C | 0.6 °C | 0 °C | 0.2 °C | 0.81 °C | 1.36 °C | 0.76 °C | 1.5 °C | -0.11 °C | 0.52 °C | 0.7 °C | 1.17 °C | 1.77 °C | 0.7 °C
7 | Cn1cc(-c2cnn3c(N)c(Br)c([C@@H]4CCCNC4)nc23)cn1 | 0.38 °C | 0.39 °C | 0.35 °C | 0.21 °C | 0.82 °C | 1.25 °C | 0.31 °C | 0.35 °C | 0.23 °C | 0.71 °C | -0.78 °C | 1.36 °C | 0.1 °C | 0.91 °C | 0.29 °C | 0.3 °C | 2.88 °C | 0.14 °C | 3.6 °C | -0.03 °C
8 | COc1cc2ncnc(Nc3cccc(Cl)c3)c2cc1OC [AG-1478 (Tyrphostin AG-1478)] | 1.49 °C | 1.82 °C | 0.65 °C | 0.5 °C | 0.56 °C | 0.99 °C | 1.07 °C | 2.73 °C | 0.17 °C | 1.69 °C | 1.76 °C | 1.26 °C | 1.02 °C | 0.95 °C | 0.94 °C | 0.55 °C | 1.34 °C | 1.69 °C | 6.87 °C | 1.37 °C
9 | COc1ccc(CCNCc2ccc(OCc3ccc(Cl)nc3)c(OC)c2)cc1OC | 0.02 °C | 0.3 °C | 0.52 °C | 0.46 °C | 0.35 °C | 0.01 °C | 0.48 °C | 0.52 °C | -0.03 °C | -0.18 °C | 1.03 °C | 0.8 °C | 0.19 °C | -0.28 °C | 0.24 °C | 0.23 °C | 0.28 °C | 0.56 °C | 0.14 °C | 0.22 °C
10 | C=CC(=O)Nc1cccc(C)c1Nc1ncc2cc(-c3c(Cl)c(OC)cc(OC)c3Cl)ccc2n1 | 0.73 °C | 1.61 °C | 1.22 °C | 0.52 °C | 0.39 °C | 0.77 °C | 0.15 °C | 0.36 °C | 0.29 °C | 0.2 °C | 1.11 °C | 1.2 °C | 0.26 °C | -0.06 °C | 0.6 °C | 0.35 °C | 0.78 °C | 0.7 °C | 1.59 °C | 0.63 °C
11 | O=C(Nc1cccnc1)c1cc(-c2ccnc(F)c2)ccc1OCc1ccccc1 | 2.5 °C | 0.28 °C | -0.53 °C | 0.66 °C | -0.01 °C | 0.38 °C | -0.21 °C | 0.88 °C | 0.01 °C | -0.04 °C | 0.33 °C | 0.69 °C | 0.86 °C | -0.26 °C | 0.85 °C | 0.12 °C | 0.46 °C | 2.26 °C | 0.34 °C | 0.6 °C
12 | COc1cc2nccc(Oc3ccc(NC(=O)Nc4cc(C)on4)c(Cl)c3)c2cc1OC [Tivozanib (AV-951)] | 1.87 °C | 1.12 °C | 1.76 °C | 0.05 °C | 0.65 °C | 0.54 °C | -0.67 °C | 1.22 °C | -0.16 °C | 6.73 °C | 1.99 °C | 1.29 °C | 0.04 °C | 1.3 °C | 0.1 °C | 0.66 °C | 0.91 °C | 1.02 °C | 6.58 °C | 0.14 °C
